High-throughput results: PubChem BioAssay, National Center for Advancing Translational Sciences (NCATS)
TRHR agonist – activates the human TRH receptor; TRHR cells, calcium flux fluo-8, FDSS agonist mode; activation, % at 2 µM; 360,000 tested, 0.18% active; AID 493084; in the data active means activation above about 30%; further: 0% is about no effect
Target sequence (P34981 whole entry, looked up): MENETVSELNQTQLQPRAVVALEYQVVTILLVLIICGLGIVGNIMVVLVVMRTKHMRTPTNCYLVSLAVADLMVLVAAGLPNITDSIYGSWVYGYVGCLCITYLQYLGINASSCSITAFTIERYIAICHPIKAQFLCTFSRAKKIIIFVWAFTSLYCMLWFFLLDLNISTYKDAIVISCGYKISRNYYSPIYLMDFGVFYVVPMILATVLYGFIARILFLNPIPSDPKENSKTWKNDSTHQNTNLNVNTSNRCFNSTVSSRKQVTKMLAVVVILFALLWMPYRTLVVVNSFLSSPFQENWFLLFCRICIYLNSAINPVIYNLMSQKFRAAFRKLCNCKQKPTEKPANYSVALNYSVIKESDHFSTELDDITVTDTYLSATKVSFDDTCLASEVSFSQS
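Agonist-mode FDSS calcium read (Ex 480/Em 530, 1 s cycles) in 1536-well TRHR cells with fluo-8 dye, after 10-cycle baseline and 23 nL compound addition; TRH at EC20 (10 nM final) added afterwards for the enhancer phase.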
TRHR enhancer – allosterically enhances the human TRH receptor. TRHR cells, fluo-8 calcium fluorescence, EC20 TRH enhancement. enhancement, % at 2 µM. 360,000 tested, 0.66% active. AID 493056; in the data active means enhancement above about 30%; further: 0% is about no effect
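TRHR-expressing cells loaded with fluo-8 calcium dye were read kinetically (ex 480/em 530) during compound addition, then stimulated with an EC20 of TRH (10 nM final). Enhancement of the Gq-mediated intracellular calcium response was scored.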
TRPML1 ag – activates the human TRPML1 channel; Q9GZU1; TRPML1-expressing cells, Ca2+ dye fluorescence, FDSS; activation, % (no concentration beside the values); 410,000 tested, 0.12% active; AID 624414; in the data active means activation above about 50%; inconclusive means mostly about 30% to 49%; further: 0% is about no effect
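Cells: TRPML1-DL, 1X Tet inducer, ~16 h at 37 degrees C/5% CO2. Dye: ABD Ca8 no-wash + quencher, 45-90 min RT. Read: 10 s baseline, compound add, 110 s agonist phase; 54-4 EC80 (4uM final), 110 s antagonist phase.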
PTAP TSG101 blk – blocks PTAP/TSG101 interaction to inhibit HIV-1 budding | Q99816 | Fluorescence polarization, FITC-PTAP peptide / Tsg101 binding | 340,000 tested, under 10 active | Potency, µM (top dose mostly 115 µM), for the others: at the top dose activity change, negative = inhibition, hits mostly inhibitors | AID 493005; active means well fitted inhibition curve with a large enough effect in the main read-out, with a control signal flat, not every such curve was filed as active; inconclusive means small, poorly fitted or top-dose-only effect, or effect the other way, or a change in a side signal; inactive means no such curve, though single readings can be large or run the other way; further: potency means the concentration at half of the fitted maximal effect; % of control where 0% means no effect
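FP read-out: FITC-PTAP peptide, 50 nM final, binding Tsg101 binding domain, 10 uM final; 20 min, r.t.; 10 mM HEPES pH 7.5, 0.15 M NaCl, 0.01% Tween 20, 3 mM EDTA, 0.1 mM TCEP.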
TRPML1 inh – inhibitors of human TRPML1 channel | Q9GZU1 | TRPML1-inducible cells, Ca2+ dye fluorescence, FDSS; active compounds read low; inhibition of EC80 agonist-evoked calcium signal | activity change, negative = inhibition, % (no concentration beside the values) | 390,000 tested, 0.02% active | AID 624415; in the data active means activity change below about -50%; inconclusive means between about -30% and that limit;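 further: stimulus is agonist 54-4 at its EC80 concentration; on the % scale 0 is the no-effect control and ±100 the full control effect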
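Calcium fluorescence in TRPML1-DL cells induced overnight with Tet: a 110 s read after compound pin addition, then a 110 s antagonist read after challenge with 54-4 at 4 uM final (EC80).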
* = called active by the depositor; ? = inconclusive; nt = no result given. Shown are actives, neighbours in structure and some others; about 0.81% of the full set was active somewhere.

SMILES | TRHR agonist | TRHR enhancer | TRPML1 ag | PTAP TSG101 blk | TRPML1 inh
CC(C)(C)n1ncc2c(=O)n(Cc3c(F)cc(Cl)cc3F)cnc21 | nt | nt | 1.6 | nt | -14.0
COc1cc(C2CC(=O)Oc3c2c(=O)[nH]c2ccccc32)cc(OC)c1OC (configuration not stated) | -0.3 | 30.6* | 1.7 | nt | -2.0
COc1cc(C(=O)n2nc(C)cc2C)ccc1O | 0.4 | 37.8* | -0.3 | -5.4% | 2.8
COc1ccccc1C(=O)NNC1=C(C(=O)C(F)(F)F)CCC1 | 0.6 | 1.1 | -0.3 | -3.1% | 6.6
CN(C(=O)COC(=O)c1ccccc1OCC(=O)Nc1ccc(Br)cc1)c1ccccc1 | nt | nt | 3.3 | nt | nt
NC(=O)c1c(NC(=O)c2ccccc2C(=O)O)sc2c1CCCC2 | 0.4 | -12.5 | -0.7 | -0.3% | 4.4
Cc1ccc2c(c1)C/C(=C/c1ccc(N(C)C)cc1)C2=O | nt | nt | 55.2* | nt | nt
CN(CCc1ccccc1)C(c1cc2ccccc2o1)c1nnnn1C(C)(C)C (configuration not stated) | nt | nt | 69.8* | nt | nt
CN(C)C(=S)NCc1ccccc1 | -0.2 | 37.9* | 0.2 | -0.1% | 18.7
CC(C)CC(NC(=O)c1ccc(Cl)cc1)C(=O)O (configuration not stated) | 0.3 | 33.2* | 1.5 | 0.1% | -5.5
COc1ccc(/C=N\NC(=O)c2ccc(-c3ccccc3)cc2)c(OC)c1OC | -0.5 | 30.2* | 1.6 | 0.8% | 0.4
COc1cc(OC)c(NC(=O)C2CCCN(c3ncnc4c3nc3n4CCCCC3)C2)cc1Cl (configuration not stated) | -0.7 | 33.1* | 0.6 | nt | -11.0
CN(C)/[N+]([O-])=N/Oc1cc(F)c([N+](=O)[O-])cc1[N+](=O)[O-] | nt | nt | 1.4 | nt | 2.1
CN(C)CCNS(=O)(=O)c1ccc2c3c(cccc13)C(=O)N2 | 1.0 | 40.2* | -0.6 | -3.0% | 7.4
O=[N+]([O-])c1ccccc1N/N=C/c1c[nH]c2ccccc12 | -0.6 | -0.2 | 0.9 | -7.6% | 6.4
Cc1ccnc(N2CCCC(C(=O)NCc3cccs3)C2)n1 (configuration not stated) | 0.0 | 8.6 | -0.9 | -6.0% | 9.7
COc1ccc(NC(=O)C(OC(=O)CNC(=O)c2ccccc2)c2ccccc2)c(C)c1 (configuration not stated) | -0.2 | 0.3 | nt | nt | nt
COc1ccc(CN(C2CCCCC2C)S(=O)(=O)c2ccc(S(=O)(=O)N(C)C)cc2)cc1OC (configuration not stated) | 12.7 | 5.7 | 133.9* | -3.2% | -25.0
Cc1occc1C(=O)NNC(=O)Nc1ccc(Cl)c(Cl)c1 | 0.2 | -0.9 | 0.1 | -2.3% | -2.7
O/N=C(\Cc1cscn1)c1ccc(O)cc1O | 0.1 | 17.3 | -0.6 | -0.7% | -2.8
Oc1cc2cc(-c3csc(-c4ccc(F)cc4)n3)ccc2[nH]1 | nt | nt | -1.0 | nt | nt
NS(=O)(=O)c1cccc(NC(=O)COc2ccc([N+](=O)[O-])cc2)c1 | 0.3 | 33.3* | -0.1 | -1.8% | -1.8
CCn1c(=O)c(C(=O)NNC(=O)c2ccccc2Cl)c(O)c2ccccc21 | -0.7 | 9.0 | ? | 0.4% | 15.9
COc1ccc(S(=O)(=O)Nc2ccc3cn[nH]c3c2)cc1C | -0.3 | 39.3* | 1.9 | -2.5% | 6.1
CC(=O)NC(Cc1ccc(Cl)cc1)C(=O)NCC(N)C(=O)c1ccccc1 (configuration not stated) | nt | nt | 0.0 | nt | nt
SMILES | TRHR agonist | TRHR enhancer | TRPML1 ag | PTAP TSG101 blk | TRPML1 inh
CCOC(=O)C1CCN(C(=O)COC(=O)c2cccc(F)c2)CC1 | -0.4 | 36.1* | 0.2 | -1.7% | -3.0
COc1cccc(CNC(=O)CSc2nc3ccccc3nc2Cc2ccc(C)cc2)c1OC | 0.2 | 32.8* | 0.5 | nt | -1.3
COc1ccccc1-c1c(C)nn2c(-c3ccccc3)cc(C)nc12 | 0.2 | -1.2 | 4.6 | -1.0% | -0.4
CC(C)(C)OC(=O)NCc1nnc(C(C(=O)OCc2ccccc2)c2ccccc2)s1 (configuration not stated) | -0.6 | 0.8 | nt | nt | nt
CC(C)NC(=O)NC(=O)COC(=O)c1cc(S(=O)(=O)N2CCCCC2)ccc1N1CCOCC1 | -1.7 | -4.7 | 0.5 | -5.0% | -12.4
O=c1[nH]/c(=C/c2ccc3c(c2)OCO3)c(=O)[nH]/c1=C\c1ccc2c(c1)OCO2 | nt | nt | -0.2 | nt | nt
CCOc1ccc(Nc2nc(N)c([N+](=O)[O-])c(N3CCOCC3)n2)cc1 | 0.6 | 37.6* | -0.6 | 0.4% | -3.0
CCOc1ccc(S(=O)(=O)Nc2ccccc2C(=O)Nc2ccccc2N2CCOCC2)cc1 | 0.4 | 1.6 | 1.2 | -14.1% | 9.9
COc1ccccc1-c1ccc(/C=C2/C=C(C)OC2=O)o1 | 5.1 | 5.5 | 2.0 | 2.8% | 18.9
COc1ccc(NC(=O)C2CC2)cc1S(=O)(=O)N1CCOCC1 | 1.1 | 0.4 | -0.3 | 0.1% | 0.6
CCOc1cc(/C=C2\SC(=S)N(Nc3ccccc3)C2=O)ccc1O | 34.7* | -2.3 | 22.4 | 6.3% | 46.7
